Reference: PMC7862700, “An all-to-all approach to the identification of sequence-specific readers for epigenetic DNA modifications on cytosine”

What was measured:
Test in all cases: DAPPL (digital affinity profiling via proximity ligation, sequencing); 10 mM Tris-HCl pH 7.5, 50 mM NaCl, 1 mM DTT, 4% glycerol, room temperature, 30 min; GST-TFs on glutathione beads, 16-mer random dsDNA library, 0.1% formaldehyde crosslink after washing; high values mean tight binding
Settings in all cases: protein: recombinant; tags: N-terminal GST; dsDNA, one strand shown
[1] = target: T1, FLI1 (Homo sapiens, UniProt Q01543 1-452)
T1 sequence: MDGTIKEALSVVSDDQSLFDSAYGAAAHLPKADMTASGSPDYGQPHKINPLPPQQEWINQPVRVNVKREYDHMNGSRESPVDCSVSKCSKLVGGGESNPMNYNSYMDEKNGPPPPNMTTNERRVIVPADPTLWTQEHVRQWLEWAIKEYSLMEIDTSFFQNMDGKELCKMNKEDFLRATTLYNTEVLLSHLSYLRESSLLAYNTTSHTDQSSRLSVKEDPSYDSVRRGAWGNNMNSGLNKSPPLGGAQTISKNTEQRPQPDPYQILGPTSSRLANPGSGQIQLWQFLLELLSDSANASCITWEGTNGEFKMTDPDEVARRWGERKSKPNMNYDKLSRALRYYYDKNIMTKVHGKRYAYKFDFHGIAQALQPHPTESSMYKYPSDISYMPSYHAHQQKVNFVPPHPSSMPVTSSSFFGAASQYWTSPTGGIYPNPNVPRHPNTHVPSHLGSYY
Outline: (§1)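 GST fusions of human transcription factors were expressed in yeast and captured with glutathione beads. Once given DNA barcodes and pooled alongside a tag-only sample, they were incubated for 30 min at room temperature with 200 nmole of a random double-stranded 16-mer DNA library in Tris/NaCl/DTT/glycerol buffer, then washed, crosslinked (0.1% formaldehyde), proximity-ligated, PCR-amplified and sequenced on an Illumina NextSeq500. The binding signal of each hexamer is its read frequency for a factor divided by its frequency for the tag-only sample.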

[2] = target: SPI1 (Homo sapiens, UniProt P17947 1-270)
Outline: as §1

[3] = target: T2, ELK3 (Homo sapiens, UniProt P41970 1-407)
T2 sequence: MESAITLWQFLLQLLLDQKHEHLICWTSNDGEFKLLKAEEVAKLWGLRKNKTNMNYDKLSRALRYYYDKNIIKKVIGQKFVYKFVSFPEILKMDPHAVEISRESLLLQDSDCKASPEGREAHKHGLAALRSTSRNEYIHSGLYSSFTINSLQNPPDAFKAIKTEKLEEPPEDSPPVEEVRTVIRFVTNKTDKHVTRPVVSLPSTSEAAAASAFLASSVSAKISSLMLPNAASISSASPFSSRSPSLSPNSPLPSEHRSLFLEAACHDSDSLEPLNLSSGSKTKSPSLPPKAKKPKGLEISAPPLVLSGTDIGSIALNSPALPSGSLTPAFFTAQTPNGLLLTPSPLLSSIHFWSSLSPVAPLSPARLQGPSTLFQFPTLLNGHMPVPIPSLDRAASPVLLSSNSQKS
Outline: as §1

[4] = target: T3, ELF5 (Homo sapiens, UniProt Q9UKW6-2 1-255)
T3 sequence: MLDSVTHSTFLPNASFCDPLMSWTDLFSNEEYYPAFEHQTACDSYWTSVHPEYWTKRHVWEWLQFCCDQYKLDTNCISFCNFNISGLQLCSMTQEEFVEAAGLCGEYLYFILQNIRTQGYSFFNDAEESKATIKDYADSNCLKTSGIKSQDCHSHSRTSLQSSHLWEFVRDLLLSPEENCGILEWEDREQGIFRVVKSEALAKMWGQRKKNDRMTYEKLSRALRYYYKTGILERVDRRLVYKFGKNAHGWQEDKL
Outline: as §1

[5] = target: CRX (Homo sapiens, UniProt O43186 1-299)
Chain of CRX (O43186 whole entry): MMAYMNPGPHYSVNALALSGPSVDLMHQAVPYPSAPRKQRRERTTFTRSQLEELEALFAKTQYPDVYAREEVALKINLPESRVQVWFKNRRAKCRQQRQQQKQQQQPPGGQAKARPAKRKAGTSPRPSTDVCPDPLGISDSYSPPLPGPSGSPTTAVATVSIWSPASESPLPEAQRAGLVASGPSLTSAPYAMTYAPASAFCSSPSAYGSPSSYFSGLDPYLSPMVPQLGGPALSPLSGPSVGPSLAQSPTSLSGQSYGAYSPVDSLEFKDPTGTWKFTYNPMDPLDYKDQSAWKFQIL
Outline: as §1

Row | Sequence | binding signal [1] | binding signal [2] | binding signal [3] | binding signal [4] | binding signal [5]
1 | GCTATC | 1.07 fold enrichment (6-mer frequency, TF over GST control) | 1.12 fold enrichment (6-mer frequency, TF over GST control) | 1.12 fold enrichment (6-mer frequency, TF over GST control) | 1.04 fold enrichment (6-mer frequency, TF over GST control) | 
2 | CTGGGC | 1.15 fold enrichment (6-mer frequency, TF over GST control) | 1.05 fold enrichment (6-mer frequency, TF over GST control) | 1.02 fold enrichment (6-mer frequency, TF over GST control) |  | 
3 | CAAGTT | 1.11 fold enrichment (6-mer frequency, TF over GST control) |  | 1.03 fold enrichment (6-mer frequency, TF over GST control) | 1.03 fold enrichment (6-mer frequency, TF over GST control) | 
4 | TGCCCA | 1.21 fold enrichment (6-mer frequency, TF over GST control) | 1.09 fold enrichment (6-mer frequency, TF over GST control) |  | 1.01 fold enrichment (6-mer frequency, TF over GST control) | 
5 | GTTGTT | 1.17 fold enrichment (6-mer frequency, TF over GST control) | 1.09 fold enrichment (6-mer frequency, TF over GST control) | 1.1 fold enrichment (6-mer frequency, TF over GST control) | 1.19 fold enrichment (6-mer frequency, TF over GST control) | 
6 | TGATAC | 1.13 fold enrichment (6-mer frequency, TF over GST control) | 1.19 fold enrichment (6-mer frequency, TF over GST control) | 1.08 fold enrichment (6-mer frequency, TF over GST control) | 1.1 fold enrichment (6-mer frequency, TF over GST control) | 1.1 fold enrichment (6-mer frequency, TF over GST control)
7 | CCCTGA | 1 fold enrichment (6-mer frequency, TF over GST control) | 1.03 fold enrichment (6-mer frequency, TF over GST control) | 1.12 fold enrichment (6-mer frequency, TF over GST control) | 1.06 fold enrichment (6-mer frequency, TF over GST control) | 1.03 fold enrichment (6-mer frequency, TF over GST control)
8 | CCCCCC | 1.03 fold enrichment (6-mer frequency, TF over GST control) | 1.07 fold enrichment (6-mer frequency, TF over GST control) | 1.12 fold enrichment (6-mer frequency, TF over GST control) | 1.09 fold enrichment (6-mer frequency, TF over GST control) | 
9 | CATCAT | 1.06 fold enrichment (6-mer frequency, TF over GST control) | 1.11 fold enrichment (6-mer frequency, TF over GST control) |  | 1.07 fold enrichment (6-mer frequency, TF over GST control) | 
10 | CGATGC | 1.13 fold enrichment (6-mer frequency, TF over GST control) | 1.12 fold enrichment (6-mer frequency, TF over GST control) |  |  | 
11 | TTGTCA | 1.1 fold enrichment (6-mer frequency, TF over GST control) | 1.16 fold enrichment (6-mer frequency, TF over GST control) | 1.13 fold enrichment (6-mer frequency, TF over GST control) | 1.05 fold enrichment (6-mer frequency, TF over GST control) | 
12 | ATGCCA | 1.01 fold enrichment (6-mer frequency, TF over GST control) |  |  | 1.01 fold enrichment (6-mer frequency, TF over GST control) | 
13 | AGCGCC | 1.01 fold enrichment (6-mer frequency, TF over GST control) |  | 1.02 fold enrichment (6-mer frequency, TF over GST control) |  | 
14 | ACAGCA | 1.01 fold enrichment (6-mer frequency, TF over GST control) |  | 1.02 fold enrichment (6-mer frequency, TF over GST control) |  | 
15 | TCATGT | 1.14 fold enrichment (6-mer frequency, TF over GST control) | 1.15 fold enrichment (6-mer frequency, TF over GST control) |  | 1.01 fold enrichment (6-mer frequency, TF over GST control) | 
16 | CACGCA | 1.11 fold enrichment (6-mer frequency, TF over GST control) |  | 1.14 fold enrichment (6-mer frequency, TF over GST control) |  | 
